# Active and inactive are the calls of the source.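 How the source made its calls: active means falling FRET signal with an AC50 fitted within ten times the highest valid concentration tested for that sample (actives reach about 61 µM in these data); inactive means the rest, including compounds that raise the signal.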
# Assay: compounds lowering YIC probe YFP/CFP ratio – biochemical, dry powder samples, FRET, counter-screen for RanGTP-importin-beta inhibitor project, dose response (AID 493094)
# Details: cell-free YIC FRET probe; series mostly up to 100 µM; activity change, negative = inhibition: at the top concentration
SMILES,"activity change, negative = inhibition",AC50
c1ccc2c(N3CCOCC3)nc(N3CCOCC3)nc2c1,-0.521% (inactive),
COc1ccc(CCNC(=O)c2cc3c(=O)n4cccc(C)c4nc3n(CCCN3CCOCC3)c2=N)cc1,,4.28 µM (active)
O=c1[nH]c(N2CCCC2)nc2ccccc12,-5.45% (inactive),
CCCN(CCC)c1nc(N2CCNCC2)c2ccccc2n1,-12.9% (inactive),
c1ccc(CNc2nc(N3CCCC3)nc3ccccc23)cc1,6.88% (inactive),
CCCN(CCC)c1nc(Cl)nc2ccccc12,-9.7% (inactive),
CCCN(CCC)c1nc(N)c2ccccc2n1,-8.69% (inactive),
CCCN(CCC)c1nc(N2CCCC2)c2cc(OC)c(OC)cc2n1,-7.73% [at 26 µM] (inactive),
CC(C)SCC(=O)Nc1ncc2c(n1)-c1ccccc1CC2,,6.37 µM (active)
Clc1nc(NCc2ccccc2)c2ccccc2n1,-8.16% (inactive),
COc1ccc(-c2cc(C(F)(F)F)n3nc(N)nc3n2)cc1,,54.5 µM (active)
CCN(CC)c1nc(N2CCCC2)nc2ccccc12,-6.96% (inactive),
Cc1ccc(S(=O)(=O)c2cc3c(=O)n4cccc(C)c4nc3n(C3CCCCC3)c2=N)cc1,,26 µM (active)
CC1(C)CCC(c2ccc(Cl)cc2)=C(CN2CCN(c3ccc(C(=O)NS(=O)(=O)c4ccc(N[C@H](CCN5CCOCC5)CSc5ccccc5)c(S(=O)(=O)C(F)(F)F)c4)cc3)CC2)C1,-3.98% (inactive),
COc1cc(OC)cc(C(=O)NCCNc2nc3cc(C)cc(C)c3cc2C#N)c1,,27 µM (active)
COCCNC(=O)/C(C#N)=C/c1cn(CC(=O)NCc2ccco2)c2ccccc12,,61.3 µM (active)
CC1(C)CC(=O)c2c(C(F)(F)F)nn(-c3ccc(C(N)=O)c(NC4CCC(OC(=O)CN)CC4)c3)c2C1 (stereo unspecified),-7.87% (inactive),
CC(Nc1nc(N2CCCC2)nc2ccccc12)c1ccccc1 (stereo unspecified),-5.12% (inactive),

SMILES,"activity change, negative = inhibition",AC50
CC1=C(C(=O)OCC2CCCO2)C(c2ccccc2OC(C)C)C2C(=O)CC(c3ccco3)CC2=N1 (stereo unspecified),,13.2 µM (active)
Cc1cccc(-n2c(C)cc(/C=C3/C(=N)N4N=C(CC(C)C)SC4=NC3=O)c2C)c1,,25.4 µM (active)
COc1cc2nc(N3CCCC3)nc(N3CCCC3)c2cc1OC,-4.26% (inactive),
Cc1cc(Nc2ccc(C(F)(F)F)cc2)n2ncnc2n1,-7.53% (inactive),
O=C(O)Cn1cc(/C=C2\SC(=O)N(CC(=O)N3CCCCCC3)C2=O)c2ccccc21,,55.3 µM (active)
CCCN(CCC)c1nc(N2CCOCC2)nc2ccccc12,-4.59% (inactive),
CCCN(CCC)c1nc(N2CCCC2)nc2ccccc12,,inactive
c1ccc2c(N3CCCC3)nc(N3CCCC3)nc2c1,-8.4% (inactive),
C=CCn1c(N)c(C(=O)OCCC)c2nc3ccccc3nc21,,36.9 µM (active)
C[C@@H](Nc1nc(Cl)nc2ccccc12)c1ccccc1,-3.98% (inactive),
CC1(C)CC(=O)c2c(C(F)(F)F)nn(-c3ccc(C(N)=O)c(NC4CCC(O)CC4)c3)c2C1 (stereo unspecified),-5.26% (inactive),
CCNc1nc(N2CCCC2)nc2ccccc12,-7.07% (inactive),
C[C@H](Nc1nc(Cl)nc2ccccc12)c1ccccc1,-1.62% (inactive),
CCCN(CCC)c1nc(NCc2ccccc2)nc2ccccc12,-6.33% (inactive),
CC1(C)CC(=O)c2c(C(F)(F)F)nn(-c3ccc(C(N)=O)c(OC4CCC(N)CC4)c3)c2C1 (stereo unspecified),-11.5% (inactive),
C[C@H](Nc1nc(N2CCCC2)nc2ccccc12)c1ccccc1,-2.49% (inactive),
C[C@@H](Nc1nc(N2CCCC2)nc2ccccc12)c1ccccc1,2.73% (inactive),
CCCN(CCC)c1nc(N2CCCC2)nc2cc(OC)c(OC)cc12,0.149% [at 50 µM] (inactive),

# From PubChem BioAssay AID493094 (Broad Institute, 2011)
